ChEMBL document CHEMBL3988442, “University of Dundee, Small-Polar-MMV Screening Library” (2021)
The campaign covered roughly 69,000 compounds. About 420 (0.61%) showed an effect of 50% or more. This is one part of a sample in which strong results are shown more often than they occur.

target: T1, Histidine--tRNA ligase (Leishmania infantum) (UniProt A4I591); test: Leishmania infantum Histidine tRNA synthetase (LdHisRS); assay type: functional; design: scale not given: in the data most compounds retested in dose-response had high values; conditions: 30 µM
T1 sequence (whole entry): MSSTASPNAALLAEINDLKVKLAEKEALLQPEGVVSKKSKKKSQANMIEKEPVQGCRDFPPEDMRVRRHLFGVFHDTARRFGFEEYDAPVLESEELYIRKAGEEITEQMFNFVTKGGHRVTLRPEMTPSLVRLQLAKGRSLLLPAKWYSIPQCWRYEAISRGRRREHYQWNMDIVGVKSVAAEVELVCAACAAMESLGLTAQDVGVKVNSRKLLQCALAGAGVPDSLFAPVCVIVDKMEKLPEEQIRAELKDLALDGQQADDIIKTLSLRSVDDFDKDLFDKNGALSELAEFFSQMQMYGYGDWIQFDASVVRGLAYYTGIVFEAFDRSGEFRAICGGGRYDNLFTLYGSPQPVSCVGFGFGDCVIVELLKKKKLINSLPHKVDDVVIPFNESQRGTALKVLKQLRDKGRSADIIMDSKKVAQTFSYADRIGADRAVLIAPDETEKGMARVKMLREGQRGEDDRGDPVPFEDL

Structure (SMILES) | Percent Effect
CN(Cc1ccco1)[C@@H]1CN(C(=O)c2cnccn2)C[C@@H]2CCCO[C@@H]21 | 11.3%
COc1ccc(-n2cc(CNC(=O)c3ccc[nH]3)nn2)cc1 | 54.2%
O=C(CN1CCN(c2ncccn2)[C@@H]2CS(=O)(=O)C[C@@H]21)N1CCCCC1 | -8.22%
CCN(CCN(C)C)c1nc(CCN)nc2sc(C)c(C)c12 | 54%
O=C(c1ccccn1)N1C[C@@H]2CC[C@H](C1)N(C(=O)CCc1ccsc1)C2 | 10.4%
O=C(NCc1ccco1)[C@@H]1CC[C@@H]2[C@@H](CCN2CC2CC2)O1 | 23.3%
NCCc1cccc(CN2CCN(c3ccccc3)C(=O)C2)c1 | 55.7%
O=C(Cc1csc(-c2ccco2)n1)N1CCN(c2nccs2)CC1 | 20%
Cn1cc(N2C(=O)CC[C@@H]3[C@H]2CCN3Cc2nccs2)cn1 | 9.72%
NC(=O)c1cnc2n1CCN(C(=O)c1cccc(Cn3cccn3)c1)C2 | 12.6%
Cn1cccc(NC(=O)N2CCC(COCc3ccccc3)C2)c1=O (stereo unspecified) | 108%
CN(CCOCC1CC1)C(=O)Cn1cccc(C(F)(F)F)c1=O | 15.4%
CCc1ccc2c(C3CN(S(C)(=O)=O)C3)ncn2c1 | 12.6%
NCC1Cc2cc(-c3nccc(N4CCC(O)CC4)n3)cc(Cl)c2O1 (stereo unspecified) | 60%
c1cncc(COCC2C[C@@H]3OCCN(Cc4cccnc4)[C@H]3C2)c1 (stereo partly specified) | 28.3%
c1cnc(N2CCC3(CC2)CN(CC2CC2)c2ccccc23)nc1 | 70.7%
O=C(c1ccc2nccnc2c1)N1CCN(CCO)[C@@H]2CS(=O)(=O)C[C@@H]21 | 3.97%
CN1CCN(Cc2c(-c3ccco3)[nH]c3ncccc23)CC1 | 18.8%
COc1ccc(C(NCc2cccc(O)c2)C2CC2)cc1 (stereo unspecified) | 69.6%

Structure (SMILES) | Percent Effect
CC(C)CC(=O)N1C[C@@H]2CCN(c3ncccn3)C[C@@H]2C1 | 17.1%
Cc1cc(C(=O)Nc2cccn(Cc3ccccc3)c2=O)no1 | 23.9%
CCn1nc(C)c(CN(CCOC)C(=O)c2ccccc2N(C)C)c1C | 21.7%
CN(C)C(=O)N1C[C@H](Oc2ccccn2)[C@H]2OCCC[C@H]21 | 8.74%
COCc1ccccc1CNc1nnc(C)c(C)c1C#N | 12.3%
Cc1cccc(=O)n1CCCNc1nc(N(C)C)nc2c1CCNC2 | 35.3%
CSc1nc(N)cc(N2C[C@@H]3CC[C@H](C2)N(CC2CC2)C3=O)n1 | 24.7%
CC(CCc1ccccc1F)C(=O)NS(C)(=O)=O (stereo unspecified) | 16.9%
O=C1CC[C@H]2CN(c3ncc(F)cn3)CC[C@H]2N1CCc1ccccn1 | 4.84%
CC(C)(C)n1ncc2c1NC(=O)CC2c1c(F)cccc1F (stereo unspecified) | 26%
Nc1nc(N2CCCC(COc3ccc(F)cc3)C2)c2nc[nH]c2n1 (stereo unspecified) | 81.9%
Cc1cnc2n(c1=O)CC(C(=O)Nc1cccc3cccnc13)CS2 (stereo unspecified) | 67.3%
O[C@@H]1C[C@@](CNCc2ccccn2)(COc2cccnc2)C[C@@H]1O | 12.2%
CC(CNC(=O)c1cnccn1)Oc1ccc(F)cc1 (stereo unspecified) | 5.31%
COc1cccc(CN2C[C@@H]3COC[C@]3(COc3cccnc3)C2)c1 | 19.3%
N#Cc1ccc(N2CCC3(CC2)CC(OCc2cccnc2)CO3)cc1 (stereo unspecified) | 33.3%
O=C([C@@H]1CC[C@@H]2[C@@H](CCN2Cc2cccs2)O1)N1CCCCO1 | 17.1%
COc1ncc(C)cc1NC(=O)COCC(F)(F)F | 77.8%
Cc1nnc([C@@H]2CC[C@@H]3[C@@H](CCN3C3CCC3)O2)o1 | 5.26%

Structure (SMILES) | Percent Effect
Cc1cccc(S(=O)(=O)N2CC[C@H]3CO[C@H](CN(C)C)[C@H]3C2)c1 | 0.917%
CN(C)c1ncccc1N(C)C(=O)Cn1cc(-c2ccccc2)nn1 | 0%
O=C(Cc1ccco1)N1C[C@H]2CCC[C@@]2(COc2cccnc2)C1 | 24%
Cc1csc(C2(NCc3csc(C4CC4)n3)CCCC2)n1 | 8.6%
CC(=O)Nc1ccc2nc(-c3nccn3C[C@@H]3CCCO3)ccc2c1 | 51.1%
O=C([C@@H]1C[C@@H]2CCN(Cc3ccoc3)C[C@H]2O1)N1CCCC1 | 2.73%
Cc1cc(C(=O)N2C[C@@H]3COC[C@]3(COCc3cccnc3)C2)no1 | 12.6%
C1CC(CN2C[C@@H]3C[C@@H](c4nnc(C5CC5)o4)O[C@@H]3C2)CCO1 | 11.1%
COc1ccccc1C1(CNc2nnc(C)c(C)c2C#N)CCOCC1 | 37%
Cc1nccn1-c1ccc(NS(=O)(=O)c2cccnc2)cn1 | 33.7%
Cn1ccc(C(=O)N2C[C@H]3CCC[C@@]3(COCc3cccnc3)C2)n1 | 7.96%
CCCN1C[C@H]2CC[C@@H]1CN(Cc1cccc(O)c1)C2 | 32.9%
CCCn1nccc1C(=O)N1CCN(C(=O)C2CC2)[C@@H]2CS(=O)(=O)C[C@@H]21 | 0%
CC(=O)N1CC[C@H]2OCC[C@@H](C(=O)NCc3ccco3)[C@@H]2C1 | 10.1%
COc1cccc(CN2C[C@@H]3CC[C@@](O)(c4ccccn4)[C@@H]3C2)c1OC | 0%
O=C(NCc1ccco1)[C@H]1C[C@@H]2CCN(c3cccc(F)c3)C[C@H]2O1 | 25%
COCCNc1cc(-c2ccccc2CCN)c2cc[nH]c2n1 | 4.84%
O=S(=O)(CCCn1cncn1)Cc1ccc(F)cc1Cl | 109%
